The results in this text go back to PubChem BioAssay AID743287 (Broad Institute, 2014).

“And” between values parts separate entries of the source, which are not always exact repeats. Equal values may be shown once. Among all 370,000 compounds or so, about 2,300 (0.62%) were called active.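 Rule for the calls: active = lowest replicate activation of at least 40%, so every replicate reaches that level; inactive = the rest.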 The list comes from a sample in which actives are over-represented; it also holds similar structures and randomly drawn compounds.

This test in a line: primary screen for activators of insulin secretion dependent on glucose, INS-1E cells, GLuc reporter luminescence (AID 743287).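 Note: 0% = median of neutral control wells and 100% = median of IBMX positive control wells.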 Particulars: INS-1E GLuc reporter insulin secretion, 2-3 h, at 16.6 µM, hits give high values.
Consider `C[C@H](O)C#Cc1ccc2c(c1)O[C@H](CN(C)C(=O)C1CCCCC1)[C@@H](C)CN([C@H](C)CO)S2(=O)=O`, for which the activation was 4.13% (inactive).

Turning to `Cc1ccc2c(C)c(C(=O)N(C)CCC3CCCCO3)oc2c1C` (stereo not given), the activation was 0.532% (inactive).

For `NS(=O)(=O)c1ccc(CNC(=O)c2cc(S(=O)(=O)N3CCOCC3)ccc2N2CCCC2)cc1`, the activation is 46.1% (active).

As to `Cc1ccc(COC(=O)CN2C(=O)NC3(CCCC3)C2=O)cc1`, the activation was 6.93% (inactive).

As for `C[C@@H]1CN([C@@H](C)CO)C(=O)c2cccc(NC(=O)Nc3cccc4ccccc34)c2O[C@@H]1CN(C)CC1CC1`, the activation is 21.1% (inactive).

For `C[C@H](CO)N1C[C@H](C)[C@H](CN(C)S(C)(=O)=O)Oc2ncc(C#CCN(C)C)cc2C1=O`, the activation was 18.2% (inactive).

Regarding `CCCCCc1c(-c2ccc(OC)c(OC)c2)ncn1CCc1ccccc1OC`, the activation is -29.6% (inactive).

With `CC(C)C#Cc1ccc([C@H]2[C@@H](C#N)N(C(=O)CN(C)C)[C@H]2CO)cc1`, the activation is 1.29% (inactive).

`COc1ccc(S(=O)(=O)Nc2cccc3c2O[C@@H](CN(C)C(=O)Nc2cccc4ccccc24)[C@H](C)CN([C@@H](C)CO)C3=O)cc1`: the activation was -8.86% (inactive).

In the case of `C/C=C/c1ccc2c(c1)O[C@@H](CN(C)C(=O)c1ccncc1)[C@@H](C)CN([C@H](C)CO)S2(=O)=O`, the activation was 9.46% (inactive).

Take `CCc1n[nH]c(=S)n1/N=C/c1c[nH]c2ccc(Br)cc12`: the activation was 6.23% (inactive).

With `Nc1nc2c(Br)ccc(Br)c2cc1C(=O)NCCc1ccccc1`, the activation was 41.1% (active).

On to `C[C@H](CO)N1C[C@H](C)[C@@H](CN(C)CC2CC2)OCCCC[C@H](C)Oc2ccc(NC(=O)Cc3ccccc3)cc2C1=O`, for which the activation is 7.71% (inactive).

Consider `C[C@@H]1CN([C@H](C)CO)C(=O)c2cc(NC(=O)NC3CCCCC3)ccc2O[C@@H]1CN(C)S(C)(=O)=O`, for which the activation was -8.57% (inactive).

`COc1ccc(NC(=O)Nc2cccc3c2O[C@H](CN(C)Cc2ccc(Cl)c(Cl)c2)[C@H](C)CN([C@@H](C)CO)C3=O)cc1`: the activation was -19% (inactive).

For the compound `OC(c1ccccc1)(c1ccccc1)C1CCN(CCCOc2ccc(-c3ccsc3)cc2)CC1`, the activation is 83.7% (active).

On to `Cc1cc(Br)ccc1NC(=S)NC1CCCC1`, for which the activation was 46.8% (active).

Consider `COc1ccccc1CN1[C@H](CO)[C@H](c2ccccc2)C12CN(C(=O)c1ccccn1)C2`, for which the activation was -3.88% (inactive).

For the compound `CCn1c(SCC(=O)Nc2ccc3c(c2)OCCO3)nnc1C(C)C`, the activation was 13.3% (inactive).

As for `CN(C)C(=O)[C@@H]1[C@@H](CO)[C@@H]2Cn3c(cccc3=O)[C@H]1N2C(=O)c1ccc(F)cc1`, the activation was 7.45% (inactive).

On to `Cc1ccc(F)c(NC(=O)CCOc2ccccc2C)c1`, for which the activation was -15% (inactive).

For the compound `CCOC(=O)c1cc(-c2ccc(Cl)s2)nc2c1c(C)nn2C`, the activation is 60% (active).

In the case of `COCCNC(=S)N(Cc1cccnc1)Cc1ccc(OC)c(OC)c1`, the activation was 53.5% (active).

For `COC(=O)C1=C(C)N(Cc2cccc(C(F)(F)F)c2)C(=NCc2ccccc2)NC1c1ccc(Cl)cc1` (stereo not given), the activation was 160% (active).

Turning to `CC[C@@H]1CC2=C(C(=O)OC(C)(C)O2)[C@@H](CC)O1`, the activation is -0.455% (inactive).

Consider `CNC[C@H]1Oc2ccc(NC(=O)CCC(F)(F)F)cc2C(=O)N([C@@H](C)CO)C[C@H]1C`, for which the activation was 4.67% (inactive).

With `CCCCc1c(-c2ccc(Cl)cc2)ncn1CCc1ccccc1OC`, the activation was -9.43% (inactive).

For `COc1cccc(S(=O)(=O)N2[C@@H]3CNC[C@H]2C3c2ccc(-c3cccc(C(=O)N(C)C)c3)cc2)c1` (stereo not given in full), the activation was 11.3% (inactive) and 0.645% (inactive).

With `O=C(COC(=O)c1ncc(Cl)c(Cl)c1Cl)NNC(=O)c1ccccc1`, the activation is -6.14% (inactive).

As for `CCC(=O)N(C)C[C@@H]1Oc2ncc(C#Cc3ccccc3)cc2C(=O)N([C@@H](C)CO)C[C@H]1C`, the activation is -1.97% (inactive).

For the compound `O=C(Nc1ccccc1)c1nnsc1S(=O)(=O)c1ccc(Cl)cc1`, the activation is 48.4% (active).

As to `COc1cccc(-n2nc(C(=O)N3CCN(Cc4ccccc4)CC3)c3ccccc3c2=O)c1`, the activation is -2.64% (inactive).

In the case of `COc1ccc(CN2CCCCC2C)cc1OC` (stereo not given), the activation was 11.6% (inactive).

Take `COc1ccc(CNC(=O)COC(=O)CCS(=O)(=O)c2ccc(C)cc2)cc1OC`: the activation is 45.1% (active).

`CCCC#Cc1ccc2c(c1)O[C@H](CN(C)C(=O)C1CCCCC1)[C@H](C)CN([C@H](C)CO)S2(=O)=O`: the activation is -12.4% (inactive).

For `COCc1cc(=O)n2[nH]c(C)c(-c3ccccc3)c2n1`, the activation is -1.45% (inactive).

Consider `COc1ccc(CN(C)C(=O)Cc2ccsc2)c(OC)c1OC`, for which the activation was -7.45% (inactive).

Take `COCC(=O)N1CCC2(CC1)CN(C(=O)Nc1ccccc1F)[C@@H](CO)c1c2c2ccc(OC)cc2n1C`: the activation was -10.5% (inactive).

Take `CC(=O)Nc1ccc2c(c1)C(=O)N(C)[C@H]1CC[C@H](CC(=O)NCc3ccccc3Cl)O[C@H]1CO2`: the activation was -3.1% (inactive).

Take `Cc1cc(NC(=O)COc2ccccc2C#N)no1`: the activation was 10.8% (inactive).

On to `O=C(N[C@H](Cc1ccccc1)C(=O)N1CCCN(Cc2cccs2)CC1)[C@H]1O[C@@H](n2ccc(=O)[nH]c2=O)[C@H](O)[C@@H]1O`, for which the activation was 13% (inactive).

For the compound `Cc1ccccc1NC(=O)COc1cccc2c1CCNC2=O`, the activation was 23.1% (inactive).

In the case of `CCCc1cc(-c2nc(-c3ccc(C)cc3)cs2)ccn1`, the activation was 90.4% (active).

As for `S=C(NCCCc1cnc[nH]1)NCCCN(Cc1ccc(Cl)c(Cl)c1)c1ccc(Br)cn1`, the activation is 17% (inactive).

With `CCOc1ccc(C(C)NC(=O)CN2C(=O)NC3(CCCCC3)C2=O)cc1OCC` (stereo not given), the activation was 5.62% (inactive).

For the compound `O=C1NCCOCc2cn(nn2)CC[C@@H]1Cc1ccccc1`, the activation was 9.64% (inactive).

In the case of `CCC1OC(c2ccc([N+](=O)[O-])cc2)=Nc2ccccc21` (stereo not given), the activation is 0.826% (inactive).

Turning to `O=C(Nc1ccc(C(F)(F)F)cc1)N1[C@@H]2CNC[C@H]1C2c1ccc(-c2ccncc2)cc1` (stereo not given in full), the activation was 3.37% (inactive) and 12.2% (inactive).

Take `COc1ccc(NC(=O)C2Cc3c(-c4cccc(NC(C)=O)c4)ccnc3O2)cc1OC` (stereo not given): the activation was -7.03% (inactive).

As to `Cc1ccc(CSc2nc3[nH]ncc3c(=O)[nH]2)cc1`, the activation is 23.2% (inactive).

With `COc1ccc(/C=C/C(=O)Nc2ccc3c(c2)OCCO3)cc1OC`, the activation was 53.8% (active).

As to `COc1ccccc1S(=O)(=O)N[C@H]1CC[C@@H](CC(=O)NCc2cc(F)cc(F)c2)O[C@H]1CO`, the activation is 6.83% (inactive).

Consider `CC(=O)Nc1ccc2c(c1)CC(=O)N(C)C[C@H](C)[C@H](CN(C)S(C)(=O)=O)O2`, for which the activation was 17.7% (inactive).

`O=C(C[C@@H]1CC[C@@H](NC(=O)c2ccc3c(c2)OCO3)[C@H](CO)O1)NCc1ccc(Cl)cc1`: the activation is -2.44% (inactive).

In the case of `CO[C@@H]1CN(C)C(=O)c2cc(NS(=O)(=O)CC(F)(F)F)ccc2OC[C@H](C)N(Cc2ccccn2)C[C@@H]1C`, the activation was 11.8% (inactive).

Consider `CCOc1ccc(CCNC(=O)COC(=O)CCS(=O)(=O)c2ccc(C)cc2)cc1OCC`, for which the activation was 54.2% (active).

`O=C(CSc1nc2ccccc2c(=O)n1CCCO)NC1CC1`: the activation was 4.63% (inactive).

Turning to `COc1ccc(CCNC(=O)CS(=O)(=O)Cc2nc(-c3ccc(C)cc3)oc2C)cc1OC`, the activation was -11.8% (inactive).

Take `C=CCSc1nc2c(c(=O)[nH]1)C(C(C)C)C(C#N)=C(N)O2` (stereo not given): the activation is 71.8% (active).

With `Cc1cc(N/C=C\C(=O)c2ccc(Cl)c(Cl)c2)no1`, the activation is 76.1% (active).

Regarding `Oc1c(Br)cc(/C=N/NC(=S)NCC2CCCO2)cc1Br` (stereo not given), the activation was -34.5% (inactive).

Turning to `CC(C)C#Cc1ccc2c(c1)O[C@@H](CN(C)C(=O)C1CCC1)[C@@H](C)CN([C@@H](C)CO)S2(=O)=O`, the activation is -2.35% (inactive).

As for `COCC#Cc1cnc2c(c1)C(=O)N([C@H](C)CO)C[C@H](C)[C@H](CN(C)C(=O)Cc1cccnc1)O2`, the activation is 27.8% (inactive).

As to `C[C@@H]1CN([C@H](C)CO)C(=O)c2cc(C#Cc3ccncc3)cnc2O[C@H]1CN(C)Cc1ccncc1`, the activation was 9.79% (inactive).

In the case of `COCC(=O)N(C)C[C@H]1Oc2cc(C#CC(C)C)ccc2S(=O)(=O)N([C@H](C)CO)C[C@@H]1C`, the activation is 1.27% (inactive).

Consider `CN1CCCc2nc(-c3ccccc3)ccc21`, for which the activation is 15.2% (inactive).

`CCC(=O)N1CCC2(CC1)CN(Cc1cc(F)ccc1F)[C@@H](CO)c1c2c2ccc(OC)cc2n1C`: the activation is -0.065% (inactive).

For the compound `COCC(=O)N(C)C[C@@H]1Oc2cc(C#CC3CC3)ccc2S(=O)(=O)N([C@H](C)CO)C[C@H]1C`, the activation was 5.41% (inactive).

`CO[C@H]1CN(C)C(=O)c2cc(NS(=O)(=O)c3ccccc3C)ccc2OC[C@@H](C)NC[C@@H]1C`: the activation was 2.17% (inactive).

In the case of `Cc1ccc2c(Cl)c(C(=O)Nc3nn[nH]n3)sc2c1`, the activation was -4.19% (inactive).

For `CO[C@@H]1CN(C)C(=O)c2ccc(NC(=O)Nc3ccccc3)cc2OC[C@@H](C)N(C(=O)Nc2c(C)noc2C)C[C@@H]1C`, the activation was -0.32% (inactive).

With `CNC[C@@H]1Oc2ccc(N(C)C)cc2CC(=O)N(C)C[C@@H]1C`, the activation is 2% (inactive).

For the compound `C[C@H](CO)N1C[C@H](C)[C@@H](CN(C)C)Oc2ncc(-c3cccc(F)c3)cc2C1=O`, the activation was -1.15% (inactive).

`CNC(=S)N/N=C/c1ccc(N2CCOCC2)s1`: the activation is 8.01% (inactive).

Regarding `COc1ccc(S(=O)(=O)N(C)C[C@H]2Oc3ccc(NS(=O)(=O)c4ccc(F)cc4)cc3C(=O)N([C@H](C)CO)C[C@H]2C)cc1`, the activation was -11.6% (inactive).
